Compound activity deposited in PubChem by The Scripps Research Institute Molecular Screening Center.
This is a sample that favours compounds with a hit; in the whole collection about 1.1% have one here.
HTR5A ag – HTR5A agonists in luminescence cell assay, primary screen, counter-screen for OPRM1-OPRD1 heterodimer agonist project, full-deck HTS; 5-hydroxytryptamine receptor 5A (Homo sapiens), P47898; cell-based; activation, % at 9.3 µM; 0.61% of 340,000 active; in the data active means activation mostly above about 9.5%, no sharp cut-off; inactive means mostly below about 7.6%
Target sequence (P47898 whole entry, looked up): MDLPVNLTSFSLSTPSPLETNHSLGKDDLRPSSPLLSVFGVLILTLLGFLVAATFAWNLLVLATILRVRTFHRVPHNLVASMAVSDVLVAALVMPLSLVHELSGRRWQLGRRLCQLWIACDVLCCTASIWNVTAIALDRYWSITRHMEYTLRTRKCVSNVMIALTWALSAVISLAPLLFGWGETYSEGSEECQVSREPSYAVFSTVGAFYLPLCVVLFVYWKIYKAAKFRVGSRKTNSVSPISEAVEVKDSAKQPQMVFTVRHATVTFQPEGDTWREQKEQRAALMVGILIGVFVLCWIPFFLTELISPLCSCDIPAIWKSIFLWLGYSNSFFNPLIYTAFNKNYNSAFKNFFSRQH
MOR-DOR inv ag – inverse agonists of MOR-DOR heterodimerization, primary screen, cell-based, luminescence; Mu-type opioid receptor (Homo sapiens) + Delta-type opioid receptor (Homo sapiens), …; cell-based MOR-DOR heterodimer luminescence, inverse agonism; inhibition, % at 9.3 µM; 0.21% of 340,000 active; AID 504357, 2011; in the data active means inhibition above about 22%, passing the limit was not always enough
HTR5A inv ctr – HTR5A inverse agonists in luminescence cell assay, primary screen, counter-screen for OPRM1-OPRD1 heterodimer inverse agonist project, full-deck HTS. 5-hydroxytryptamine receptor 5A (Homo sapiens), P47898. HTR5A cell line, inverse agonism. inhibition, % at 9.3 µM. 0.083% of 340,000 active. AID 504634, 2011; in the data active means inhibition mostly above about 23%, no sharp cut-off; inactive means mostly below about 18%
OPRM1-OPRD1 ag – agonists of OPRM1-OPRD1 heterodimerization, primary screen, cell-based, luminescence. 0.3% of 340,000 active. Mu-type opioid receptor (Homo sapiens) + Delta-type opioid receptor (Homo sapiens), …. AID 504326, 2011. cells. activation, % at 9.3 µM; in the data active means activation above about 18%
Each line names hits and unclear results; the compound was inactive in the other large screens.

COc1nc(OC)nc(N2CCC(NC(=O)C(Cc3ccc(C(C)C)cc3)NC(C)=O)CC2)n1 (centres undefined)	HTR5A ag 11
Cc1cc(C(=O)COC(=O)c2ccc(O)cc2)c(C)n1CC1COc2ccccc2O1 (centres undefined)	HTR5A ag 12
CCN(CC)c1ccc(N=CN2CCOCC2)cc1	none
CN1C(=O)C(O)(CC(=O)/C=C/c2ccco2)c2ccccc21 (centres undefined)	HTR5A ag 9.6
CC(C)CNS(=O)(=O)c1cc(C(=O)N2CCOCC2)c(Cl)cc1Cl	HTR5A ag 10
CCn1nc(NC(=O)C(C)C)c2cc3cccc(C)c3nc21	HTR5A ag 11
Cc1cccc(-c2cc3nc(-c4ccccc4)cc(N4CCC5(CC4)OCCO5)n3n2)c1	HTR5A ag 12
COc1ccc(S(=O)(=O)Cc2ccc(C(=O)N3CC(C)CC(C)C3)o2)cc1 (centres undefined)	HTR5A ag 13
CCC(C)NC(=O)c1cc(-c2ccc(OC)cc2)on1 (centres undefined)	none
CC(C)[C@@H](CO)N(C)S(=O)(=O)c1ccccc1Br	none
COC(=O)c1ccc(N2C(=O)Nc3ccccc3N2O)cc1	none
O=C(NNC(=O)C1COc2ccccc2O1)c1ccccc1O (centres undefined)	none
CC(c1ccccc1)n1cc(C(=O)NCC2COc3ccccc3O2)nn1 (centres undefined)	HTR5A ag 12
Cc1cc(=O)oc2cc(OCC(=O)Nc3ccc(N4CCC(C)CC4)cc3)ccc12	HTR5A ag 11
Cc1ccccc1N1CCN(C2CCCN(C(=O)CCC(=O)N(C)C)C2)CC1 (centres undefined)	none
COc1ccc(CC(=O)c2cc(OC)c(OC)cc2CC(=O)O)cc1OC	none
CC(C)NC(=O)c1ccc(-n2nc(C(F)(F)F)c3c2CCCC3)cc1	HTR5A ag 13
Cn1c(=O)[nH]c(=O)c2[nH]c(CO)nc21	none
CCOC(=O)/C(=C\c1ccccc1)C(=O)c1cc(C(C)=O)c(Nc2ccccc2)s1	none
Cc1ccc(-n2c(=O)c3ccc(C(=O)NCc4ccco4)cc3n(Cc3ccccc3C#N)c2=O)cc1	MOR-DOR inv ag 35, HTR5A inv ctr 37
CC(C)(C)NC(=O)CSCc1c(Cl)cccc1Cl	none
CCc1ccc(S(=O)(=O)/N=C2/C=C(Sc3ncn[nH]3)C(=O)c3ccccc32)cc1	OPRM1-OPRD1 ag 30
CN(C)/C=C/c1oc2ccc(O)cc2c1[N+](=O)[O-]	MOR-DOR inv ag 41, HTR5A inv ctr 30
CC1=C/C(=C(\c2cc(C)c(O)c(Br)c2)c2ccccc2S(=O)(=O)O)C=C(Br)C1=O	MOR-DOR inv ag 28
CCOc1cc(N2CCOCC2)c(OCC)cc1NC(=O)CN1C(=O)NC(Cc2ccccc2)C1=O (centres undefined)	none
COc1ccc(NC(=O)Nc2cccc3c2O[C@H](CN(C)S(=O)(=O)c2c(C)noc2C)[C@@H](C)CN([C@H](C)CO)C3=O)cc1	HTR5A ag 10
CCOc1ccc(S(=O)(=O)N(CC)CC(=O)NCc2ccncc2)cc1	none
CC(C)CC(=O)Nc1cccc2c1C(=O)N(c1ccccc1)C2=O	none
N/C(CC(=O)Nc1ccc(F)c(Cl)c1)=N\OC(=O)c1cccs1	HTR5A ag 13
Cc1nn(C(=O)c2ccco2)c(C)c1Sc1ccccc1	HTR5A ag 11
CCOC(=O)c1cc(CNC(=O)c2c(C)oc3c2CCCC3)c(C)o1	HTR5A ag 11
O=C1N/C(=C/c2cccn2-c2ccccc2)C(=O)N1Cc1ccc(F)cc1	none
CC(C)CN1C(=O)c2ccc(C(=O)NCc3ccccn3)cc2C1=O	HTR5A ag 9.6
O=C(CSc1ccc2c(c1)OCCO2)Nc1ccc(Br)cn1	HTR5A ag 11
Cc1c(CN2CCN(CC(C)C)C(CCO)C2)[nH]c2ccc(Cl)cc12 (centres undefined)	none
